Common to all, as to experiment: DAPPL (digital affinity profiling via proximity ligation, sequencing); 10 mM Tris-HCl pH 7.5, 50 mM NaCl, 1 mM DTT, 4% glycerol, room temperature, 30 min; GST-TFs on glutathione beads, 16-mer random dsDNA library, 0.1% formaldehyde crosslink after washing; high values mean tight binding
The target in one experiment is T1, FEV (Homo sapiens, UniProt Q99581 1-238).
T1 sequence: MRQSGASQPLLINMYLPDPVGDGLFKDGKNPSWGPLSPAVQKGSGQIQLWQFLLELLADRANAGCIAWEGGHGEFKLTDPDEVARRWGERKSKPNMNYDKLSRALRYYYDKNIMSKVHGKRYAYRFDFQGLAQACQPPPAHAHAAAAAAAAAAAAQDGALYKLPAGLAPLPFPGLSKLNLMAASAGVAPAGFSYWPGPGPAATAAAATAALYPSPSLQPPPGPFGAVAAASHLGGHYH
The conditions noted are these: protein: recombinant; tags: N-terminal GST; dsDNA, one strand shown. In a few lines:
(§1)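 Each value of binding signal is a hexamer's read frequency for a factor divided by the same hexamer's frequency in the tag-only sample. Barcoded, bead-captured GST fusions of human transcription factors made in yeast were pooled with that sample and incubated with 200 nmole of a random double-stranded 16-mer DNA library in Tris/NaCl/DTT/glycerol buffer at room temperature for 30 min. Washing, 0.1% formaldehyde crosslinking, proximity ligation, PCR and Illumina NextSeq500 sequencing followed.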

A further experiment concerns the target ETV5 (Homo sapiens, UniProt P41161 1-510). The conditions noted are these: protein: recombinant; tags: N-terminal GST; dsDNA, one strand shown. In a few lines: as §1
The next experiment concerns the target HSF1 (Homo sapiens, UniProt Q00613 1-529). The following applies: protein: recombinant; tags: N-terminal GST; chain copies: 3; dsDNA, one strand shown. In a few lines:
as §1

A further experiment deals with T2, SPIC (Homo sapiens, UniProt Q8N5J4 1-248).
T2 sequence: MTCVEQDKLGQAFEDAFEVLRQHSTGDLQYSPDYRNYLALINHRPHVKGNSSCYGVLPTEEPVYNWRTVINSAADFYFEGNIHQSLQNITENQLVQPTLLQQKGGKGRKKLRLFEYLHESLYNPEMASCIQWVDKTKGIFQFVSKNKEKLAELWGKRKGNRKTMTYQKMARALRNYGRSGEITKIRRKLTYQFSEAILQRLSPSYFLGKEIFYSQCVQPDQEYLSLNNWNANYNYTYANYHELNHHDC
The following applies: protein: recombinant; tags: N-terminal GST; dsDNA, one strand shown. In a few lines:
as §1

The target in the next experiment is ELF4 (Homo sapiens, UniProt Q99607 1-663). The conditions noted are these: protein: recombinant; tags: N-terminal GST; dsDNA, one strand shown. A digest of the protocol: as §1
The target in a further experiment is T3, ELK4 (Homo sapiens, UniProt P28324-2 1-405).
T3 sequence: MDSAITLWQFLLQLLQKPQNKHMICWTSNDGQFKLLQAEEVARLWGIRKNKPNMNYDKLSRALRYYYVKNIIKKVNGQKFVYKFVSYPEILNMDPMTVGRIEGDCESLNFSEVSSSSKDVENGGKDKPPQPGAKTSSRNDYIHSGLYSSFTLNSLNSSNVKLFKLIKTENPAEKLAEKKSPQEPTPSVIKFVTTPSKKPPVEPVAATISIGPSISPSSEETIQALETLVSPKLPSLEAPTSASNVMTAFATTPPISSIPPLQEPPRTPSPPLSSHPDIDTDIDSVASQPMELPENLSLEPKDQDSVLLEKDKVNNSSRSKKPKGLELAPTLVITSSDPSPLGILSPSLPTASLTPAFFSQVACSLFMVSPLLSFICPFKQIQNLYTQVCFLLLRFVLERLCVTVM
The conditions noted are these: protein: recombinant; tags: N-terminal GST; dsDNA, one strand shown. A digest of the protocol: as §1

The target of the next experiment is T4, ETV2 (Homo sapiens, UniProt O00321 1-342).
T4 sequence: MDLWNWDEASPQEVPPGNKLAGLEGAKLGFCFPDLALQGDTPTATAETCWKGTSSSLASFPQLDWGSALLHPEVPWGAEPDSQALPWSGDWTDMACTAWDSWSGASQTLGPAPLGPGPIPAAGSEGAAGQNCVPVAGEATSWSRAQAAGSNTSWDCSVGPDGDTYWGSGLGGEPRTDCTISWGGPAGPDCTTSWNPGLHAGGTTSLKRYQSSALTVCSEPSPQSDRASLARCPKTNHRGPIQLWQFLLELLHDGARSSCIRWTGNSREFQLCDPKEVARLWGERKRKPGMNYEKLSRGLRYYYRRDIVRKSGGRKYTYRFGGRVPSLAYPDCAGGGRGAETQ
The conditions noted are these: protein: recombinant; tags: N-terminal GST; dsDNA, one strand shown. A digest of the protocol: as §1

Another experiment addresses T5, ELF3 (Homo sapiens, UniProt P78545 1-371).
T5 sequence: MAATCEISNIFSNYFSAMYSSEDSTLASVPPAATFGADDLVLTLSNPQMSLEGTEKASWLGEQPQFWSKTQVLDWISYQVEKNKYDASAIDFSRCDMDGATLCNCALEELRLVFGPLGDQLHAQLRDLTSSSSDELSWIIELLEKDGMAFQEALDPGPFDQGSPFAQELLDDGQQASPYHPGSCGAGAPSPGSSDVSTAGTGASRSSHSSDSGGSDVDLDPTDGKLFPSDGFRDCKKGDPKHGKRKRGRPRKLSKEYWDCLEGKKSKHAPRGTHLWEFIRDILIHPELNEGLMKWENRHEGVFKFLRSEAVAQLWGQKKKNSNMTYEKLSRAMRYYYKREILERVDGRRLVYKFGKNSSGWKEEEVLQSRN
The conditions noted are these: protein: recombinant; tags: N-terminal GST; dsDNA, one strand shown. A digest of the protocol: as §1

In the next experiment the target is CRX (Homo sapiens, UniProt O43186 1-299). The conditions noted are these: protein: recombinant; tags: N-terminal GST; dsDNA, one strand shown. A digest of the protocol:
as §1

In the next experiment the target is ETV1 (Homo sapiens, UniProt P50549 1-477). The conditions noted are these: protein: recombinant; tags: N-terminal GST; dsDNA, one strand shown. A digest of the protocol: as §1
The target in another experiment is T6, ERF (Homo sapiens, UniProt P50548 1-548).
T6 sequence: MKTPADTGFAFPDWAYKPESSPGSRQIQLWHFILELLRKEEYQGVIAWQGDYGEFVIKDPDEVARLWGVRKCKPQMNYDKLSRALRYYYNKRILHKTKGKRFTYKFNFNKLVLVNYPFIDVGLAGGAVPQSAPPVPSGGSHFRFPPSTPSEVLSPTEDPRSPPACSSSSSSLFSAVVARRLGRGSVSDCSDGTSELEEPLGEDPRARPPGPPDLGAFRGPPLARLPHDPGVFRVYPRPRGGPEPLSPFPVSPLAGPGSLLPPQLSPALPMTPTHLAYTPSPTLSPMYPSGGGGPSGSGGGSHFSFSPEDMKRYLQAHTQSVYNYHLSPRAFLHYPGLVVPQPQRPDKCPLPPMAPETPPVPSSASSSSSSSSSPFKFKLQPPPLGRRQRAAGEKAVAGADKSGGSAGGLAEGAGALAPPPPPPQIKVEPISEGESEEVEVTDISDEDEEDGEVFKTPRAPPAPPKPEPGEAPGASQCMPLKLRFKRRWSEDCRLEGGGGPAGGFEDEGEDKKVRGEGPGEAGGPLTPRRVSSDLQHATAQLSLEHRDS
The following applies: protein: recombinant; tags: N-terminal GST; dsDNA, one strand shown. A digest of the protocol:
as §1

The target of the next experiment is T7, ETV3L (Homo sapiens, UniProt Q6ZN32 1-361).
T7 sequence: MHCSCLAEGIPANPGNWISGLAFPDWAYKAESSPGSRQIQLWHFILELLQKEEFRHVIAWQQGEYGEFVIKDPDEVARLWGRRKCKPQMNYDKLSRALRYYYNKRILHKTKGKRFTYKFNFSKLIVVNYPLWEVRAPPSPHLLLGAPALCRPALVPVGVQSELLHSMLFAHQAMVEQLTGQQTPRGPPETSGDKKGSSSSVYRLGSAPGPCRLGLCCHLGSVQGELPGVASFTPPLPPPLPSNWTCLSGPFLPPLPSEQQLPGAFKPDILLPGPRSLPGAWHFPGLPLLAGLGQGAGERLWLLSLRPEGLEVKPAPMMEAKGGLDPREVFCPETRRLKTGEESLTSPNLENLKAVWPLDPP
The conditions noted are these: protein: recombinant; tags: N-terminal GST; dsDNA, one strand shown. A digest of the protocol: as §1

The next experiment addresses T8, ETS2 (Homo sapiens, UniProt P15036 1-469).
T8 sequence: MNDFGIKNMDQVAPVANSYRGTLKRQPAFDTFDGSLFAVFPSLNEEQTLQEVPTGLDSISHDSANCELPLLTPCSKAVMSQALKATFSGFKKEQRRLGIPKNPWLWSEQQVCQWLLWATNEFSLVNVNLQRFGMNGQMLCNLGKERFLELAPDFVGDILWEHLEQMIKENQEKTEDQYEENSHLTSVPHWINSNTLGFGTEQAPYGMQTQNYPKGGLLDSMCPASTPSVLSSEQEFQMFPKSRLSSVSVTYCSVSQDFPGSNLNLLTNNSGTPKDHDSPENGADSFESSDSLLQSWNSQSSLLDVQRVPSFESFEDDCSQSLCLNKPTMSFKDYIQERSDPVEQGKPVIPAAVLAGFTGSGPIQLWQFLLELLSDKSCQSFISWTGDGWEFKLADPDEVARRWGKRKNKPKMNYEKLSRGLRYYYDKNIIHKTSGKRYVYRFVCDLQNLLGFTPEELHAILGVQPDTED
The conditions noted are these: protein: recombinant; tags: N-terminal GST; dsDNA, one strand shown. A digest of the protocol:
as §1

A further experiment addresses T9, SPDEF (Homo sapiens, UniProt O95238 1-335).
T9 sequence: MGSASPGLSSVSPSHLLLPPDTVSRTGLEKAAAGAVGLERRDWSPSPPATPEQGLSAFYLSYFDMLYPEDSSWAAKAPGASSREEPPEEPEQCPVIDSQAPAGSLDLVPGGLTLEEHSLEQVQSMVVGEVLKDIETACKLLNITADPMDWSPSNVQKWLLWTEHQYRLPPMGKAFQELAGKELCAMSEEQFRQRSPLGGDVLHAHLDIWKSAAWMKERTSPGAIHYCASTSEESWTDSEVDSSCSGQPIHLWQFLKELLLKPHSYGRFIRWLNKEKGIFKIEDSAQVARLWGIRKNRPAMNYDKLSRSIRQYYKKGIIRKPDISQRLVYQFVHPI
The conditions noted are these: protein: recombinant; tags: N-terminal GST; dsDNA, one strand shown. A digest of the protocol: as §1

A further experiment concerns the target T10, ETV7 (Homo sapiens, UniProt Q9Y603 1-341).
T10 sequence: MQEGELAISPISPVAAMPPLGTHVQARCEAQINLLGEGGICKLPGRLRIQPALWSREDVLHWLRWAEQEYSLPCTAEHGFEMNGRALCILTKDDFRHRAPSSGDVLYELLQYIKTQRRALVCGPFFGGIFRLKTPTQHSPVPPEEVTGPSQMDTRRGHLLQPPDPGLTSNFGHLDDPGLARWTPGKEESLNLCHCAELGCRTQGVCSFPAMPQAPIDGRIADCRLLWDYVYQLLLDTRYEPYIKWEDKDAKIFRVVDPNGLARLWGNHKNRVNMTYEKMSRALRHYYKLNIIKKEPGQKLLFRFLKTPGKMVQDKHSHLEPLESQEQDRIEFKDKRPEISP
The conditions noted are these: protein: recombinant; tags: N-terminal GST; dsDNA, one strand shown. In a few lines:
as §1

The next experiment addresses T11, ELF5 (Homo sapiens, UniProt Q9UKW6-2 1-255).
T11 sequence: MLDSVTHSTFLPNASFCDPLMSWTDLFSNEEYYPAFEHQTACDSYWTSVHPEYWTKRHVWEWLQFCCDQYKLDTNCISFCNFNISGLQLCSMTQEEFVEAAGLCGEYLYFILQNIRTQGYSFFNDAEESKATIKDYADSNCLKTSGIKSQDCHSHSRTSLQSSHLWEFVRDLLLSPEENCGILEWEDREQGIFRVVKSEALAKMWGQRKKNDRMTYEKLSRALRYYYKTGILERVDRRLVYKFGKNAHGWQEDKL
The conditions noted are these: protein: recombinant; tags: N-terminal GST; dsDNA, one strand shown. In a few lines: as §1

For the next experiment, the target named is T12, ETV3 (Homo sapiens, UniProt P41162-2 1-143).
T12 sequence: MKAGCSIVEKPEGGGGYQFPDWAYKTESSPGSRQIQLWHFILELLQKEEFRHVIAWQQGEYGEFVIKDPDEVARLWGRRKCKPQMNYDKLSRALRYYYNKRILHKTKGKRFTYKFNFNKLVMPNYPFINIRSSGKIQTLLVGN
The conditions noted are these: protein: recombinant; tags: N-terminal GST; dsDNA, one strand shown. In a few lines:
as §1

The next experiment addresses ETV6 (Homo sapiens, UniProt P41212 1-452). The conditions noted are these: protein: recombinant; tags: N-terminal GST; dsDNA, one strand shown. In a few lines: as §1

HSF1, sequence (Q00613 whole entry): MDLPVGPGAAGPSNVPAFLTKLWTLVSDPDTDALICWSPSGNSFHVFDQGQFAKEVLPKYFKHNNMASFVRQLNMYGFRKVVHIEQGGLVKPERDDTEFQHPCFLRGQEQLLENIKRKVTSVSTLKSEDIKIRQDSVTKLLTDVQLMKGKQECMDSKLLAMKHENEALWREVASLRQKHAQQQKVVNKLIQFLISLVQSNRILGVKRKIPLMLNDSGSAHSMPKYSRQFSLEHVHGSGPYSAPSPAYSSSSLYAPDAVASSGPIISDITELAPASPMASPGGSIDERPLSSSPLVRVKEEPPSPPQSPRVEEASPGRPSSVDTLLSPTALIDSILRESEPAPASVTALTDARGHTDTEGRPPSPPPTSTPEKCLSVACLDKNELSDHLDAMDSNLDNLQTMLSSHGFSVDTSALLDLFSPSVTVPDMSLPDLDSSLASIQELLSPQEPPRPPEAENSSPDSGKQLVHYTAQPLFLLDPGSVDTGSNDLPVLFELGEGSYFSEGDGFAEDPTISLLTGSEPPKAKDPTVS
ETV5, sequence (P41161 whole entry): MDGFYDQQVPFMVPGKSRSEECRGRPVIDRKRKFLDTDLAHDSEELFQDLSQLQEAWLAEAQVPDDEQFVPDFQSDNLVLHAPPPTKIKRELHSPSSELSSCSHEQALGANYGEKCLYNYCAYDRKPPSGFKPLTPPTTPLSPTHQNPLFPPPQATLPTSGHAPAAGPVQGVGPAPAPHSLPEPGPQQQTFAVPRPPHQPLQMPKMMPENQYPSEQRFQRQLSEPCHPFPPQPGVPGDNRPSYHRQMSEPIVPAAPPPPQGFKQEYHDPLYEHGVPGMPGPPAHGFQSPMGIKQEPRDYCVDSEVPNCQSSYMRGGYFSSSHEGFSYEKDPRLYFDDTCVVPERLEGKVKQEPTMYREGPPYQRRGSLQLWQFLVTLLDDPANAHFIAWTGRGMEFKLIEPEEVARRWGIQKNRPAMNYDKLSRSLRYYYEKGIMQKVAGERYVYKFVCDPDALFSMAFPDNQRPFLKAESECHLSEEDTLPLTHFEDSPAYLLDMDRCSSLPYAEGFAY
ETV6, sequence (P41212 whole entry): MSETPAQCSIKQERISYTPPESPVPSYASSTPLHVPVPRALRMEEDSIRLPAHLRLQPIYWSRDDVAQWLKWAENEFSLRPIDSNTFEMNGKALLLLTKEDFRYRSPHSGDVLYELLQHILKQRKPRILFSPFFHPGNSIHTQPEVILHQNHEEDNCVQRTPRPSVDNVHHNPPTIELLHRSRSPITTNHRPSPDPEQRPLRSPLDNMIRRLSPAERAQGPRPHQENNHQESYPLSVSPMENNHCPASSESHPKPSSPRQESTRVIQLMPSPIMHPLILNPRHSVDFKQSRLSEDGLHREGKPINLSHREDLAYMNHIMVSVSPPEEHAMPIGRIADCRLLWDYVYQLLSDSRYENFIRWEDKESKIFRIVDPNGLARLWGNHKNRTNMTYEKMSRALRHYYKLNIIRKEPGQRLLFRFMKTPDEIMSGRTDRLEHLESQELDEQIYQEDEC
ETV1, sequence (P50549 whole entry): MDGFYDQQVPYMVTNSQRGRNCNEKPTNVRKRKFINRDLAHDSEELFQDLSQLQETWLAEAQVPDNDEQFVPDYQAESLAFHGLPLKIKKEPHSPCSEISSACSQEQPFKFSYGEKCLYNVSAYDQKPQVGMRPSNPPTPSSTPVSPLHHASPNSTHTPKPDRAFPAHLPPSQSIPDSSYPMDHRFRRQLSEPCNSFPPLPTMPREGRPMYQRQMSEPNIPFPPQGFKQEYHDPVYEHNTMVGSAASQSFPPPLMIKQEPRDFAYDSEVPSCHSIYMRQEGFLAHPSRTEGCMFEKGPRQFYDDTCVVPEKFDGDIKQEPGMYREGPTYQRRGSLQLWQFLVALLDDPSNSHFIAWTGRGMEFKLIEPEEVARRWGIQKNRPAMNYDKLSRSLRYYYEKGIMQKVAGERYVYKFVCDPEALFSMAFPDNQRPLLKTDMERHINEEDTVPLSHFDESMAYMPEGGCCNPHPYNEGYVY
ELF4, sequence (Q99607 whole entry): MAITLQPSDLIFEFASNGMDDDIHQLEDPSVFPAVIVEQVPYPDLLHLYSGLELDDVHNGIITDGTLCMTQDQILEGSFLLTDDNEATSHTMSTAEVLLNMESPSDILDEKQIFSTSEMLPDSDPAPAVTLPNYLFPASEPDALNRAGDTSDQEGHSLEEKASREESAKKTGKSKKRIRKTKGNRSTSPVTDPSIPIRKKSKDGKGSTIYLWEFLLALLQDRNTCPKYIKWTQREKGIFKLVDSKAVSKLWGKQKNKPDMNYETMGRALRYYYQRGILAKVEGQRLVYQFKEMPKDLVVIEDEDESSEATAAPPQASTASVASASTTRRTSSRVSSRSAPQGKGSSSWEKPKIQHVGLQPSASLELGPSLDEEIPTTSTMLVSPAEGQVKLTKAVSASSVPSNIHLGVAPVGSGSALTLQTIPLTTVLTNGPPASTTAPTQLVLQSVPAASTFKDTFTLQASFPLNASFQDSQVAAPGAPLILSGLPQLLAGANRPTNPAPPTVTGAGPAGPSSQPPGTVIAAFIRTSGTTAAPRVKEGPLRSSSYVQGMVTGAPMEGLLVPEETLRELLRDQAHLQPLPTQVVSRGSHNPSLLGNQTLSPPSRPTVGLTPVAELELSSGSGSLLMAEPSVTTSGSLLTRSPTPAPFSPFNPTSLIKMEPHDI
CRX, sequence (O43186 whole entry): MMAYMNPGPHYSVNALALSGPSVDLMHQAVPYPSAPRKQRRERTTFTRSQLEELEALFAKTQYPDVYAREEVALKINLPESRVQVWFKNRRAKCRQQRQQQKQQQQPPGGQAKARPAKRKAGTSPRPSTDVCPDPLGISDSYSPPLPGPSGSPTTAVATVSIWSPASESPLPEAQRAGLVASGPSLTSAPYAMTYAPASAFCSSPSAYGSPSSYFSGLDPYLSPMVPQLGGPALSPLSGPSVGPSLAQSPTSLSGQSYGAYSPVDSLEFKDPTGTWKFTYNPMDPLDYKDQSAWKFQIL

As to CTTTCC, the binding signal with FEV was 2.15 fold enrichment (6-mer frequency, TF over GST control); with ETV5, 2.04 fold enrichment (6-mer frequency, TF over GST control); in the experiment with HSF1, 2.13 fold enrichment (6-mer frequency, TF over GST control); with SPIC, 1.82 fold enrichment (6-mer frequency, TF over GST control); with ELF4, 1.9 fold enrichment (6-mer frequency, TF over GST control); with ELK4 it was 1.94 fold enrichment (6-mer frequency, TF over GST control). Moreover, the binding signal with ETV2 was 2.11 fold enrichment (6-mer frequency, TF over GST control); in the experiment with ELF3, 1.63 fold enrichment (6-mer frequency, TF over GST control); with CRX it was 1.54 fold enrichment (6-mer frequency, TF over GST control); in the experiment with ETV1, 1.91 fold enrichment (6-mer frequency, TF over GST control); in the experiment with ERF it was 1.82 fold enrichment (6-mer frequency, TF over GST control); with ETV3L, 1.76 fold enrichment (6-mer frequency, TF over GST control). Besides, the binding signal with ETS2 was 2.1 fold enrichment (6-mer frequency, TF over GST control); with SPDEF, 1.96 fold enrichment (6-mer frequency, TF over GST control); with ETV7, 1.64 fold enrichment (6-mer frequency, TF over GST control); in the experiment with ELF5 it was 2.39 fold enrichment (6-mer frequency, TF over GST control); in the experiment with ETV3, 2.12 fold enrichment (6-mer frequency, TF over GST control); with ETV6, 2.07 fold enrichment (6-mer frequency, TF over GST control).
